# Reference: PubChem BioAssay AID686979 (National Center for Advancing Translational Sciences (NCATS), 2013)
# Out of some 420,000 compounds screened, about 50,000 (12%) were called active. Roughly 26% stayed inconclusive and do not appear here. The list comes from a sample in which actives are over-represented; it also holds similar structures and randomly drawn compounds. A number with no mark means an inactive call. Calls come from the whole dose curve; as a rule, active = well fitted inhibition curve with a large enough effect; inconclusive = small, poorly fitted or top-dose-only effect; inactive = flat fitted curve, though single readings scatter.
# Assay: qHTS for Inhibitors of human tyrosyl-DNA phosphodiesterase 1 (TDP1): qHTS in cells in presence of CPT; note: nearly all actives have a fitted effect of over 55% in size
# Conditions: chicken DT40 Tdp1-/-;hTDP1 cells + 20 nM CPT, ATP luminescence, 48 h; series mostly up to 46.2 µM; activity change, negative = growth inhibition: at the top concentration
# Text: Human tyrosyl-DNA phosphodiesterase 1 (TDP1) is a novel repair gene, and we propose to use it as a new target for anticancer drug development. TDP1 is not an essential protein, but under treatment with topoisomerase I poison (camptothecin: CPT), TDP1 works as a critical factor for cell survival. To directly identify novel TDP1 inhibitors active in a cellular environment, we have knocked-out the Tdp1 gene in chicken DT40 cells (Tdp1-/-) and generated a complemented counterpart cells that contains a stable transfection of the human TDP1 gene (Tdp1-/-;hTDP1 cells). For the primary screen, Tdp1-/-;hTDP1 cells will be exposed to small molecules in the presence or absence of CPT, and their growth kinetics will be evaluated after 48 hours by measuring ATP activity. […] The hit compounds will then be evaluated in the presence or absence of CPT using Tdp1-/- cells. […] In tertiary assays, biochemical gel-based assays will be used to assess whether the hit compounds specifically target TDP1. To this end, we have screened this cell line against the MLSMR in two primary screens. In one screen we add CPT and in the other we screen in the absence of CPT; this AID represents the screen where CPT was present. NIH Chemical Genomics Center [NCGC] NIH Molecular Libraries Probe Centers Network [MLPCN] MLPCN Grant: MH095538 Assay Submitter (PI): Yves Pommier, NCI
# DT40-hTDP1 cells with 20 nM Camptothecin (add 20 microL of 1 mM CPT stock in 1 L of cell culture medium) were dispensed at 400 cells/5microL/well in tissue culture treated 1536-well white wall/solid bottom assay plates (Greiner Bio-One North America, NC, U.S.A.) using a Multidrop Combi 8 channel dispenser (Thermo Fisher, Waltham, MA, USA). 23 nL compounds and controls were transferred using the pin tool (Kalypsys, San Diego, CA, USA) to the assay plates. The assay plates were then incubated at 37 masculineC for a minimum 48 hr. Three microL of Cell Titer Glo solution was added to the plates and incubated at RT in dark for 30 min. Luminescence was read using ViewLux (Perkin Elmer) with 1 sec exposure slow speed, high gain and 2x binning.
# % is set by controls: 0 for no effect and ±100 for the full control effect; potency is the fitted concentration of half-maximal effect.
Compound,"activity change, negative = growth inhibition",Potency
CNC(=S)N/N=C/c1cn(Cc2ccc(C)cc2)c2ccccc12,–,18.4 µM (active)
O=S1(=O)CC(N2CCN(CCO)CC2)CN1Cc1cn(Cc2ccc(Cl)cc2)nn1 (stereo not drawn),-27%,–
COc1ccccc1N1CCN(C(=O)c2cc(=O)c3cc(C)cc(C)c3o2)CC1,–,0.0052 µM (active)
CCOCCCN1C(=O)CN(C2CCCCC2)C(=O)C1c1ccc(OCC)c(OC)c1 (stereo not drawn),-15.8%,–
O=C(c1c(Cl)cccc1Cl)N1CCN(c2cccc3[nH]ccc23)CC1,-6.01%,–
O=C(COc1ccc2oc3c(c2c1)CCCC3)Nc1ccccn1,-1.19%,–
CCOC(=O)c1c(-c2ccccc2)oc2ccc(OCC(=O)NN)cc12,-3.23%,–
Cc1ccc(/C=C/C(=O)OCC(=O)Nc2cccnc2Cl)cc1,5.25%,–
c1ccc(-n2nnnc2-c2cccnc2)cc1,-7.87%,–
CCCCC1N2CC3([N+](=O)[O-])CN1CC([N+](=O)[O-])(C2)C3(C)C (stereo not drawn),-4.33%,–
CC(=O)c1sc(N/N=C\c2ccc(C)cc2)nc1C,-16.8%,–
Cc1c(NC(=O)c2cc(-c3ccc(Br)cc3)on2)c(=O)n(-c2ccccc2)n1C,0.485%,–
CCOc1cccc(-c2nn3c(-c4ccccn4)nnc3s2)c1,-21.1%,–
CC(=O)Nc1ccc(OCC(O)CN2CCN(c3ccccc3Cl)CC2)cc1 (stereo not drawn),-10.6%,–
CCCNC(=O)N1CCC(c2ccc3c(c2)OCO3)CC1,-2.65%,–
Cc1ccc2nc(SCC(=O)N3CC(C)OC(C)C3)nc(=O)n2c1 (stereo not drawn),15.6%,–
CCSc1nnc(NC(=O)c2ccc(C)cc2)s1,-18.9%,–
Cc1ccc(OCc2nc3ccccc3n2C)cc1,-29.2%,–
Cn1c(=O)c2c(-c3ccccc3Br)n(Cc3ccccc3)cc2n(C)c1=O,–,20.6 µM (active)
COC(=O)Cn1cc(/C=C/[N+](=O)[O-])c2ccccc21,–,10.3 µM (active)
O=C(NCCc1cccc(F)c1)C1CCCN(c2nc3ccccc3s2)C1 (stereo not drawn),–,18.4 µM (active)
COc1ccc(Br)cc1S(=O)(=O)N1CCN=C1C,-2.21%,–
CC(=O)O[C@H]1CC[C@@]2(C)C(=CC[C@@H]3[C@@H]2CC[C@]2(C)C(c4cccnc4)=CC[C@@H]32)C1,-11.4%,–
Cc1c(Cl)cccc1NC(=O)C1CCCN(C(=O)c2cnn(-c3ccccc3)c2-n2cccc2)C1 (stereo not drawn),–,23.1 µM (active)
Cc1cccc(N(C)C(=O)c2cc3c(=O)[nH]c4ccc(C)cc4c3s2)c1,–,2.06 µM (active)
COc1ccc(C(C)=O)cc1CSc1nc2nc(C)cc(C)n2n1,7.35%,–

Compound,"activity change, negative = growth inhibition",Potency
COc1cc(/C=N/O)cc(Br)c1OCc1cccc(Cl)c1,-6.06%,–
Cc1cn(C)c(CC(=O)NCc2ccccc2)c1C(=O)O,-2.5%,–
Cc1cnc(C)c(-c2cc(F)c3c(c2)CC(CNC(=O)c2cccc(Cn4cccn4)c2)O3)n1 (stereo not drawn),-5.96%,–
O=C(O)c1ccccc1-c1ccccc1C(=O)Nc1ccccc1Br,-10.4%,–
COc1ccc(NC(=O)Cn2c(=O)n(Cc3ccc(C(=O)NCc4ccccc4Cl)cc3)c(=O)c3ccccc32)cc1,-11.4%,–
C[N+]1(CC(O)COc2ccccc2)CCN(C(=O)c2ccc([N+](=O)[O-])cc2)CC1 (stereo not drawn),6.42%,–
CSc1nnc(CNC(=O)c2ccccc2)n1-c1ccc(F)cc1,–,inactive
CC(C)(C)C(=O)CSc1ccc(S(=O)(=O)N2CCCC2)cn1,-29.4%,–
COc1ccc(NC(=O)CN2CCN(S(=O)(=O)c3ccc(F)cc3)CC2)cc1Cl,-3.64%,–
CC(C)OCCCNc1nc2c(c(=O)n(Cc3ccccc3F)c(=O)n2C)n1C,-9%,–
O=C1/C(=C/c2ccc(F)cc2)SC(=S)N1NS(=O)(=O)c1ccccc1,-3.85%,–
COc1ccc(-c2ccc(CCC(=O)O)n2-c2ccc(O)cc2)cc1,–,inactive
Cc1cc[n+](C2CCCCC2)cc1,–,15.8 µM (active)
Cc1ccc(S(=O)(=O)N(C)C)cc1NC(=O)COC(=O)/C=C/c1cccs1,-18.7%,–
CCC(=O)N1c2ccc(S(=O)(=O)CCC(=O)N3CCN(c4ccccc4)CC3)cc2CC1C (stereo not drawn),-22.3%,–
CCOc1nc(NCCN2CCOCC2)nc(Nc2ccc(C)cc2)n1,-12.3%,–
CCOC(=O)C(C)Sc1nnc(CSc2nc3nc(C)cc(C)n3n2)o1 (stereo not drawn),-6.12%,–
CC(=O)Oc1ccc2c(=O)oc(-c3ccc([N+](=O)[O-])cc3)nc2c1,-2.32%,–
Cc1ccccc1CNC(=O)C(=O)NCC(c1cccs1)S(=O)(=O)c1cccs1 (stereo not drawn),–,13 µM (active)
CCc1ccccc1NS(=O)(=O)c1ccc2nc(-c3ccccc3)[nH]c2c1,–,20.6 µM (active)
CC(C)CCN1CCC(C)(NC(=O)c2ccccc2)C1=O (stereo not drawn),-24.9%,–
O=C(Nc1ccccc1Br)c1cc(CN2CCCC2)on1,-28%,–
Cc1nc(N)nc(Cl)c1CCC1OCCO1,18.7%,–
CC(=O)c1ccc(NC(=O)c2cc(-c3cccs3)on2)cc1,4.84%,–
COc1ccc(N2c3ccccc3CN(Cc3ccccc3)[C@@H](C)[C@H]2Cc2ccc(-c3ccccc3)cc2)cc1,–,23.1 µM (active)
COc1cc(C2C(C(=O)c3cccs3)=C(O)C(=O)N2CCN2CCOCC2)ccc1OCCC(C)C (stereo not drawn),14.9%,–

Compound,"activity change, negative = growth inhibition",Potency
CCCC[C@@H]1CN=C(N)N1CCc1cc(C(F)(F)F)cc(C(F)(F)F)c1,–,3.66 µM (active)
O=C(CN1CCN(S(=O)(=O)/C=C/c2ccccc2)CC1)Nc1ccc(N2CCOCC2)cc1,4.47%,–
Cc1noc(C)c1S(=O)(=O)N(C)C[C@H]1Oc2c(NC(=O)Nc3ccc4c(c3)OCO4)cccc2C(=O)N([C@H](C)CO)C[C@@H]1C,-4.03%,–
NC(=O)C1CCN(C(=O)CC2C(=O)NCCN2Cc2cccc(Oc3ccccc3)c2)CC1 (stereo not drawn),3.56%,–
CN(C(=O)COC(=O)c1ccc(Br)o1)c1c(N)n(Cc2ccccc2)c(=O)[nH]c1=O,-5.55%,–
OCC[C@H]1C[C@H](O)[C@@H](O)[C@]2(CCCCO2)O1,-0.0748%,–
O=c1[nH]c(-c2cccs2)nc2ccccc12,-22.6%,–
NNc1nnc(Cc2ccncc2)c2ccccc12,-16.8%,–
O=C1CCC(CCC(=O)N2CCCC(C(=O)c3ccc(Cl)cc3)C2)=NN1 (stereo not drawn),-1.89%,–
O=C1N(c2ccc(Cl)cc2)C(c2ccc(Cl)cc2)N2CCCN12 (stereo not drawn),8.43%,–
CCN(CC)C(CNC(=O)CSc1nnnn1-c1cccc(F)c1)c1ccco1 (stereo not drawn),-20%,–
C=CCOc1cccc(C2NC(=O)c3ccccc3O2)c1 (stereo not drawn),1.33%,–
CCC(=O)Nc1ccc2c(c1)nc(CCN1CCN(C)CC1)n2C,-4.21%,–
C=CCCC(=O)Nc1nc(C)c(-c2csc(Nc3ccc(Cl)cc3)n2)s1,–,11.6 µM (active)
COC(=O)C1CC2=C(CC(C)(C)CC2=O)N(c2ccccc2)C1=O (stereo not drawn),-3.49%,–
COc1cccc(-n2c(N)cc(=O)nc2SCC(=O)Nc2cc(C)on2)c1,-3.53%,–
CC1(C(=O)O)CCC(C(=O)Nc2ccc(Cl)c(Cl)c2)C1(C)C (stereo not drawn),13.4%,–
CSc1n[nH]c(=S)n1N,-2.16%,–
CC(=O)Nc1cccc(C(=O)OCC(=O)c2ccc3c(c2)OCO3)c1,-0.904%,–
CN(C(=O)CSc1nnc(-c2c[nH]c3ccccc23)o1)C1CCS(=O)(=O)C1 (stereo not drawn),0.592%,–
O=C(Nc1cc(C(F)(F)F)ccc1Cl)c1nc2ccccc2nc1N1CCCCC1,-28.9%,–
Cc1ccc(-c2csc(C(C#N)=C(O)CN3CCN(C(=O)c4ccco4)CC3)n2)cc1,10.4%,–
CCN(CC)S(=O)(=O)c1ccc(NC(=O)c2cnc(C)cn2)cc1,-2.9%,–
Cc1cc(C(=O)NCCCc2ccccc2)no1,-2.67%,–
COc1ccc(S(=O)(=O)n2nc(C)c(S(=O)(=O)N3CCOCC3)c2C)cc1,-1.57%,–
Cc1ccccc1-c1nc(C#N)c(NCc2ccco2)o1,25.6%,–

Compound,"activity change, negative = growth inhibition",Potency
Cc1ccc(C)c(N2CCN(C(=O)CCCCn3c(=O)[nH]c4ccccc4c3=O)CC2)c1,–,16.4 µM (active)
Cc1sc2c(c1C)c(=O)n(-c1ccccc1)c(=O)n2CC(=O)NCC1CCCO1 (stereo not drawn),-3.05%,–
CC(=O)c1ccc(-c2nnc(CCC(=O)N(C)Cc3cnc4ccccn34)o2)s1,0.834%,–
CCn1c(CNC(=O)c2cc(OC)c(OC)c(OC)c2)cc2cc(C)ccc21,–,20.6 µM (active)
CCCC(C)C(=O)Nc1ccc(NC(C)=O)cc1 (stereo not drawn),-2.66%,–
COc1ccc(-c2c(-c3ccc(OC)cc3O)nc(C)nc2C(F)(F)F)cc1,-21.2%,–
CCC1CCc2c(sc(NC(C)=O)c2C#N)C1 (stereo not drawn),-9.69%,–
OC(CNCc1ccc2c(c1)OCO2)COc1ccccc1 (stereo not drawn),-2.53%,–
O=C(Nc1nc(-c2ccc3c(c2)OCO3)cs1)c1ccncc1,–,14.6 µM (active)
O=C(OCN1C(=O)c2ccccc2C1=O)/C(=C\c1ccco1)NC(=O)c1ccccc1,1.01%,–
COc1ccc(CCNC(=O)C2CCN(c3nn4c(=O)cc(C)nc4s3)CC2)cc1OC,2.71%,–
CC(=O)c1ccc(NC(=O)C(C)N(C)CC(=O)Nc2ccccc2Cl)cc1 (stereo not drawn),-5.9%,–
CC(=O)Nc1cc(-c2ccc(N3CCN(C)CC3)cc2)cn2c(-c3ccc(F)cc3)cnc12,–,5.17 µM (active)
Oc1ccc(Br)cc1C=Nc1ccc2[nH]ncc2c1,-6.55%,–
Cn1c(=O)nc2n(-c3ccc(Br)cc3)c3cccc(Cl)c3cc-2c1=O,5.86%,–
COc1ccc(CCN(C)C(=O)C2CCCN(Cc3ccc(OC)c(OC)c3)C2)cc1OC (stereo not drawn),34.4%,–
COc1ccc(CN2C(=O)C(CC(=O)NCCN3CCOCC3)CC(C(=O)N(C(C)C)C(C)C)=C2C)cc1 (stereo not drawn),-29.1%,–
COc1cc(NS(=O)(=O)c2cccs2)cc(OC)c1,-14.8%,–
COc1ccc2nc(N3CCN(C(=O)c4ccc([N+](=O)[O-])o4)CC3)sc2c1,–,14.6 µM (active)
Cc1ccc2c(c1)c1c(c(=O)n(-c3ccccc3)c(=O)n1CC(=O)c1ccc(Cl)cc1)n2C,-3.09%,–
COc1ccccc1C(=O)NCCC(=O)NN1C(=O)NC2(CCCCC2)C1=O,0.64%,–
COc1cccc(NC(=O)N2CCN(C(=O)c3nsc4ccccc34)CC2)c1,5.7%,–
c1ccc2c(c1)OC1OC2Oc2ccccc21,-22.8%,–
Cc1ccc(NC(=O)NC(=O)N(C2CCCCC2)S(=O)(=O)c2ccccc2)cc1,-10.3%,–
Cn1c(=O)c(=O)n(C)c2cc(S(=O)(=O)NCCN3CCN(c4ccccc4F)CC3)ccc21,0.149%,–
